Only some compounds are listed: those with a hit (about 11% of all), similar ones and a draw of the others.
JMJD2E inh: qHTS Assay for Inhibitors of Human Jumonji Domain Containing 2E (JMJD2E). Lysine-specific demethylase 4E (Homo sapiens), B2RXH2. JMJD2E catalytic domain, FDH-coupled NADH fluorescence (FDH is formaldehyde dehydrogenase). Potency, µM (highest dose often 57.1 µM), without a hit: at the highest dose activity change, negative = inhibition, usual class: inhibitors. actives 1.6% (n = 230,000). AID 2147, 2009;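 further: potency means the concentration at half of the fitted maximal effect; 0% = wells with enzyme and -100% = buffer wells without enzyme; nearly all actives have a fitted effect of over 50% in size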
PNC inhibitor: High Content Assay for Compounds that inhibit the Assembly of the Perinucleolar Compartment; actives 3.1% (n = 140,000); activity change (PNC), negative = inhibition, % at 10 µM; AID 2417, 2010; PC3M PTB-GFP, PNC prevalence imaging, 16 h; hits give low values;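 active means readout at or below -70, meaning at least 70% loss of cells showing the perinucleolar compartment, a nuclear body marking cancer cells; inconclusive means readout between -30 and a set limit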;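 further: plate controls were DMSO wells for no effect and camptothecin positive control wells for full effect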
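Compounds are pinned in duplicate onto adhered PC3M cells stably expressing GFP-tagged PTB and incubated 16 h at 37 C. Cells are then fixed, nuclei stained with Hoechst, and PNC-positive cells counted.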
ALDH1A1 inh: qHTS Assay for Inhibitors of Aldehyde Dehydrogenase 1 (ALDH1A1); Aldehyde dehydrogenase 1A1 (Homo sapiens), P00352; Purified ALDH1A1, NADH fluorescence, propionaldehyde substrate; Potency, µM (series often up to 75.3 µM), without a hit: top-dose activity, negative = inhibition, usual class: inhibitors; actives 7.3% (n = 220,000); AID 1030, 2008;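 further: potency means the concentration at half of the fitted maximal effect; plate controls were no enzyme wells and a reference inhibitor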
Target sequence (P00352 whole entry, looked up): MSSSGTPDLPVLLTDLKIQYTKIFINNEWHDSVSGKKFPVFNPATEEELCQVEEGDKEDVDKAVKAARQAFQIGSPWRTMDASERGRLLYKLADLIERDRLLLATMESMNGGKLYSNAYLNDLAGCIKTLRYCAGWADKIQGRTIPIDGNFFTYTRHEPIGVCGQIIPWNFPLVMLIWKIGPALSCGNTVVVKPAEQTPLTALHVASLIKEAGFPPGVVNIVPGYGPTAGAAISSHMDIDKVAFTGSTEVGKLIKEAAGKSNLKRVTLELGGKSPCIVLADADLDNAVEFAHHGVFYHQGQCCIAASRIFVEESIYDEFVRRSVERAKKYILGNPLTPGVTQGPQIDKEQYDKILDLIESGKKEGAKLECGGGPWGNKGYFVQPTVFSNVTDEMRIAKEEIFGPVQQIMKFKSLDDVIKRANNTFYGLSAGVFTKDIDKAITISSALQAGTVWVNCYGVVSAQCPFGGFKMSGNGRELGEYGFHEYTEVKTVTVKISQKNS
HPGD block: qHTS Assay for Inhibitors of HPGD (15-Hydroxyprostaglandin Dehydrogenase); Potency, µM, for the others: at the highest dose activity change, negative = inhibition, usual class: inhibitors; purified HPGD, NADH fluorescence kinetic, PGE2 substrate; AID 894, 2007; actives 4.3% (n = 150,000); further: potency means the concentration at half of the fitted maximal effect
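NADH formation kinetics: reaction with 30 uM PGE2 and 1 mM NAD+ (final), 20 nM enzyme, Tris-HCl pH 8 with Tween 20, after 15 min compound preincubation at room temperature. Fluorescence change, last versus first of five reads.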
Starred values were filed as active, the others as inactive; ? = inconclusive; · = no result shown; ! = not confirmed by another sample; [ ] = another dose, or the depositor's remark. Unless noted, the call rests on the fitted dose curve; in most records, active means well fitted inhibition curve with a large enough effect (not every such curve was filed as active); inconclusive means small, poorly fitted or top-dose-only effect, or another doubt; inactive means no such curve, though single readings can be large or run the other way. Unless noted, on the % scale 0 is the no-effect control and ±100 the full control effect.

SMILES | JMJD2E inh | PNC inhibitor | ALDH1A1 inh | HPGD block
COC(=O)[C@@]1(Cc2ccccc2)[C@H]2c3cc(C(=O)N(C)C)n(Cc4ccc(OC)c(OC)c4)c3C[C@H]2CN1C(=O)c1ccccc1 | 8.8% | · | 8.9% | -6.4%
O=[N+]([O-])c1cc(/C=N/O)ccc1Sc1ccccc1 | 4.2% | 20.0 | ? | 25.1µM*
OCC1OC(c2ccccc2)C=CC1Oc1ccc(C2CCCC2)cc1 (stereo not given) | · | · | 1.5%[13.5 µM] | ·
Cc1ccc2c(c1)CCCN2C(=O)c1cc2ccccc2oc1=O | -0.5% | -28.0 | 14.1µM* | -14.5%
COC(=O)C1=C(C)N(Cc2ccccc2)C(=O)N[C@H]1c1ccccc1 | -5.1% | 40.5 | 7.94µM*! | -1.8%
CS(=O)(=O)N(Cc1ccc(F)cc1)Cc1nc2ccccc2c(=O)[nH]1 | 9.7% | 24.0 | 25.1µM* | -0.6%
O=C(NCc1ccco1)C1CC(=O)N(CCc2ccccc2)C1 (stereo not given) | ? | 39.5 | 22.4µM* | -7.9%
CCC(=O)N1c2ccccc2-c2nnc(SC)nc2OC1c1ccc(N(C)C)cc1 (stereo not given) | 2.0% | 19.3 | 15.8µM* | -4.7%
O=C(COC(=O)c1ccc[nH]c1=O)NC1CCCCC1 | -18.1% | · | · | ·
CC(=O)OCC1OC(C#Cc2ccc(Cl)cc2)C=CC1OC(C)=O (stereo not given) | · | · | -1.0%[13.5 µM] | ·
CC(C)(C)c1ccc(S(=O)(=O)N2CCCCC2C(=O)NCc2ccccn2)cc1 (stereo not given) | -6.2% | ? | 3.98µM* | -14.1%
Cc1cccc(Cn2cc(/C=C/[N+](=O)[O-])c3ccccc32)c1 | -7.8% | -24.5 | ? | -10.9%
CCOC(=O)Nc1sc2c(c1C#N)CCCC2 | -7.0% | -28.2 | ? | -15.1%
CC(=O)Nc1nc(C)c(-c2csc(Nc3ccc(O)cc3)n2)s1 | ? | -16.6 | 25.1µM* | -28.0%
COC(=O)N1CCC[C@@]2(CCN(C(=O)Nc3ccccc3)C2)C1 | · | · | -2.1% | -10.6%
Cc1cccc(C)c1NC(=O)COC(=O)c1ccc([N+](=O)[O-])o1 | -21.4% | · | 4.0% | ·
O=C(NCc1ccccc1)c1ncn[nH]1 | -16.8% | · | · | ·
COC(=O)c1ccc(C(=O)OC)c(NC(=O)CN(c2ccc3c(c2)OCO3)S(C)(=O)=O)c1 | -6.4% | 27.3 | 3.9% | ?
CN(C)c1ccc(C(CNC(=O)c2ccc(C#N)cc2)c2c[nH]c3ccccc23)cc1 (stereo not given) | -3.3% | 33.7 | 14.1µM* | -14.6%
CCCCNC(=S)Nc1cccc2cnccc12 | -5.8% | 31.0 | ? | ·
Cc1cccc2nc(=S)n(C(=O)c3ccco3)n12 | 5.5% | ? | 4.74µM* | ?
CCOC(=O)c1c(C)[nH]c(C(=O)CN2CC(C)OC(C)C2)c1C (stereo not given) | 1.2% | 17.6 | 7.94µM* | -3.7%
C[C@@H](C(=O)NCC1CC1)[C@H]1C[C@]1(C)[C@H](NC(=O)OCc1ccccc1)c1ccccc1 | 3.8% | -1.5 | 17.8µM* | -8.9%
CN1CCc2nc3ccc(Cl)cc3c(-c3ccccc3Cl)c2C1 | 7.4% | 21.8 | 3.7% | -2.1%
Cc1ccc(C)c(Cn2c(CN(C)Cc3ccccc3)nc3c2c(=O)n(C)c(=O)n3C)c1 | -6.7% | 7.3 | ? | -18.0%
SMILES | JMJD2E inh | PNC inhibitor | ALDH1A1 inh | HPGD block
Cc1cc2c(cc1C)-c1nnnn1C(C)(C)C2 | -0.7% | 11.9 | 7.08µM* | -4.3%
COc1ccc(-n2nnnc2SCC(=O)c2ccc(O)c(O)c2)cc1 | 11.2µM* | 30.2 | -14.4% | 25.1µM*
CC(C)[C@H](NS(=O)(=O)c1ccccc1)C(=O)OCC(=O)N1N=C(c2ccc(Cl)cc2)CC1c1ccco1 (stereo not given in full) | ? | 49.6 | -8.2% | -21.8%
C[C@@H]1Cc2c(O)c(O)cc(O)c2C(=O)O1 | 2µM* | · | · | ·
O=C1CC(C(=O)N(c2ccc(F)cc2)C(C(=O)NC2CCCC2)c2ccccn2)CS1 (stereo not given) | 1.5% | -11.6 | 12.7% | -6.3%
CCC(OC(C)=O)c1cc2c(cc1[N+](=O)[O-])OCCO2 (stereo not given) | -5.7% | · | ? | ·
N=C1N(/N=C/c2ccccc2)C(=Nc2ccccc2)C(=S)N1c1ccccc1 | 6.5% | -100.0* | ? | -21.4%
Cc1cc(C(C)(C)C)cc(CNC2CCCCC2)c1O | · | · | 17.5%[13.5 µM] | -3.3%
COc1ccccc1NS(=O)(=O)c1ccc(OC)c(OC)c1 | 2.4% | -27.9 | 2.1% | -5.2%
CC[C@H]1C2=C3C(CC[C@H]4C(OCc5ccc(F)cc5C(F)(F)F)OC[C@](C)([C@@H]34)N(C(=O)OC(C)(C)C)C2)C(COC)C1COC (stereo not given in full) | -3.7% | · | 0.0% | -6.5%
CCCOP(=O)(c1ccc(N(C)C)cc1)C(Nc1ccccc1)c1ccc(C)cc1 (stereo not given) | -16.0% | · | -5.8% | ·
C[C@H]1C[C@H]2[C@H]3CCC4=CC(=O)C=C[C@@]4(C)[C@]3(F)[C@H](O)C[C@]2(C)[C@@]1(O)C(=O)COP(=O)(O)O | · | · | 17.8%[13.5 µM] | -0.9%
Cc1ccc(N2C(=O)NC(C(F)(F)F)(C(F)(F)F)C3=C2CC(C)(C)CC3=O)cc1 | 6.3% | -23.0 | 13.5% | -4.3%
COC(=O)CC(=O)Cc1nc(N)nc(Nc2ccc(C)c(C)c2)n1 | -6.9% | -100.0* | 1.4% | -12.1%
Cc1cccc(-c2n[nH]c(=S)n2/N=C/c2cccs2)c1 | -9.5% | · | · | ·
O=C(COC(=O)CC1CC2CCC1C2)NC(=O)NCc1ccco1 (stereo not given) | 1.3% | 17.3 | 14.1µM* | -23.4%
COc1ccc(CN(C(=O)c2ccco2)c2ccccc2)cc1 | 2.1% | 1.1 | -3.6% | -20.8%
CN(C)c1ccc(CN(C(=O)COc2ccccc2)C2CCS(=O)(=O)C2)cc1 (stereo not given) | -5.4% | 24.5 | 3.98µM* | -22.0%
CC1=C(C(=O)Nc2ccccn2)C(c2ccc(Br)cc2)n2ncnc2N1 (stereo not given) | 0.5% | 10.8 | ? | -7.5%
O=C(Cc1cc(=O)[nH][nH]1)N/N=C/c1c(Cl)cccc1Cl | ? | ? | 11.2µM*! | 14.1µM*
COc1cc(CNc2ncn[nH]2)ccc1OCc1cccc(C)c1 | -19.3% | · | 2.9% | ·
COc1ccccc1NC(=O)c1ccc(NC(=O)COC(=O)C(C)C)cc1 | 9.3% | 6.6 | 0.891µM* | -4.2%
O=C(c1ccco1)N1CCC(n2nnc3ccccc32)CC1 | 0.3% | 34.8 | 25.1µM* | -21.3%
COc1cccc2cc(C(=O)N3CCc4ccccc4C3)c(=O)oc12 | -1.7% | ? | -0.3% | 7.94µM*
O=C(NC12CC3CC(CC(C3)C1)C2)N1CCN(C(=O)c2ccco2)CC1 | 3.7% | · | -5.8% | ·
SMILES | JMJD2E inh | PNC inhibitor | ALDH1A1 inh | HPGD block
CCC(Cc1ccccc1)NC(=O)C1=C(C)C(=O)OC12CCC(C)CC2 (stereo not given) | -1.3% | · | 1.5% | ·
CCCSc1ncnc2c1oc1ccccc12 | -7.6% | 24.1 | ? | 20µM*
c1ccc(N2CCN(c3nc4cc5c(cc4s3)OCO5)CC2)cc1 | -5.3% | 18.2 | 20µM* | ?
COC(=O)c1ccc(COC(=O)c2ccc(-n3cnnn3)cc2)o1 | -4.7% | -23.1 | 20µM* | -17.0%
c1ccc2nc3c(nc2c1)c1ccccc1n3CCN1CCOCC1 | 0.8% | 31.5 | -8.6% | -4.7%
CC1(C)NC(=O)N(CC(O)CN2C(=O)NC(C)(C)C2=O)C1=O | 8.8% | ? | -0.1% | -4.0%
Cc1nn(-c2ccccc2)c(Cl)c1/C=C1\SC(=S)NC1=O | 2.1% | ? | ? | 15.8µM*
